Screens from PubChem BioAssay.
This is a sample that favours compounds with a hit; in the whole collection about 3% have one here.
LmPK inh: blocks Leishmania mexicana pyruvate kinase activity; Potency, µM (series often up to 57.5 µM), hits mostly inhibitors; Q27686; AID 1721; hit rate 0.37% among 290,000; purified LmPK, Kinase-Glo ATP luminescence, 1 h
Target sequence (Q27686 whole entry, looked up): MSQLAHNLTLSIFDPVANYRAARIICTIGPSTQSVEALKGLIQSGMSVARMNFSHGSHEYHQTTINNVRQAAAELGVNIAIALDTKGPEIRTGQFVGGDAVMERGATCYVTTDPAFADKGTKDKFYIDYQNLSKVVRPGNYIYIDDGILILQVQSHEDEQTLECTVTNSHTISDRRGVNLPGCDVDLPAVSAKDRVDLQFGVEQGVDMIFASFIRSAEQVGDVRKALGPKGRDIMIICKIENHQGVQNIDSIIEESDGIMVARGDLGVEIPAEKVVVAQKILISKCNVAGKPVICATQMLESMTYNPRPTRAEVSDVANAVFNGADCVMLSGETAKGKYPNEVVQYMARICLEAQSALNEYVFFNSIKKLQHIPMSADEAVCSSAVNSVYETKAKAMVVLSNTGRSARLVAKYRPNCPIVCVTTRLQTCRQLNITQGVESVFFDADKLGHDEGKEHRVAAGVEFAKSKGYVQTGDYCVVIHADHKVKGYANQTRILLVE
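ATP generated from ADP (0.1 mM) and PEP (0.5 mM) by 0.1 nM LmPK over 1 h at room temperature (pH 7.2 imidazole buffer) was detected by coupled luciferase luminescence. Values were normalized to uninhibited and no-enzyme wells.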
TbPYK inhibitor: blocks Trypanosoma brucei pyruvate kinase | Potency, µM (doses to about 76.8 µM), most hits filed as inhibitors | AID 624173 | TbPYK enzyme, Kinase-Glo Plus ATP luminescence, 45 min | Q57TT1 | hit rate 0.12% among 410,000; also: nearly all actives have a fitted effect of over 50% in size
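Luminescent Kinase-Glo Plus end-point after 45 min room-temperature reaction of T. brucei pyruvate kinase started with 130 uM ADP (final). Buffer TEA 50 mM pH 7.2 with KCl, MgCl2, BSA, Tween-20; titration-based qHTS with fitted concentration-effect curves.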
Sm TGR inh: blocks Schistosoma mansoni thioredoxin glutathione reductase; Potency, µM (highest dose often 114 µM), hits mostly inhibitors; purified TGR, DTNB reduction, TNB absorbance 405 nm; Q962Y6; hit rate 3% among 360,000; also: nearly all actives have a fitted effect of over 60% in size
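Kinetic colorimetric format: TGR-catalysed, NADPH-driven DTNB reduction monitored via TNB absorbance. Enzyme dispensed at 20 nM; compound exposure 15 min at room temperature before reaction start.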
RE007 growth inh: less growth of the S. pombe RE007 Vpr strain; S. pombe RE007 Vpr strain, BacTiter-Glo ATP luminescence, 24 h; Potency, µM (titrated, usually from 92.2 µM), actives largely listed as inhibitors; hit rate 0.21% among 360,000; AID 651644; active = well fitted falling curve with a large enough effect; inconclusive = small, poorly fitted or top-dose-only effect; inactive = no such curve, though single readings can be large or run the other way; also: nearly all actives have a fitted effect of over 50% in size
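Fission yeast strain RE007, carrying one chromosomally integrated HIV-1 vpr copy, was seeded at OD 0.01 in PMG+AL medium with 23 nL pinned compound. After 24 h at 30 °C and 99% humidity, viability was read by BacTiter-Glo luminescence.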
LmPK confirm: Confirms inhibition of Leishmania mexicana pyruvate kinase; shares compounds with LmPK inh; purified LmPK, Kinase-Glo ATP luminescence, 1 h; Potency, µM (series often up to 57.5 µM), usual class: inhibitors; hit rate 40% among 150;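 active = compounds giving a full or partial concentration-response curve, as inhibitors or activators; inconclusive = weak, top-dose-only or unclear curve responses; inactive = no response at any tested dose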
Of the large screens only hits and unclear results are named; the others gave an inactive call (follow-up assays come after a bar, where shown). Unless noted, calls follow the shape of the dose curve; as a rule, active = well fitted curve in the direction sought with a large enough effect; inconclusive = small, poorly fitted or top-dose-only effect, or another doubt; inactive = no such curve, though single readings can be large; an effect the other way counts as inactive or inconclusive.

CC(=O)Nc1ccc(C23CC4CC(CC(C4)C2)C3)cc1	none
COc1cc2c(cc1OC)C1OC(c3ccsc3)(C2)Oc2cc(C)oc(=O)c21 (stereo not given)	Sm TGR inh inconclusive (no result: TbPYK inhibitor, RE007 growth inh)
O=C(CSc1ccc(-c2ccccc2)nn1)NC1CCCC1	none
COc1cccc(C(NC(C)=O)c2ccc3cccnc3c2O)c1 (stereo not given)	TbPYK inhibitor inconclusive
Cc1cc(C)cc(N2C(=O)NC(=O)/C(=C\c3cc(C)n(C)c3C)C2=O)c1	none (no result: Sm TGR inh)
COc1ccc(N=CC2=C(O)c3ccccc3C2=O)c(OC)c1	LmPK inh inconclusive, TbPYK inhibitor inconclusive
Clc1cccc(Cl)c1/C=C/c1nc2ccccc2[nH]1	LmPK inh inconclusive, RE007 growth inh inconclusive
CC(C)(C)c1ccc(CN(Cc2ccco2)Cc2nnnn2C2CCCC2)cc1	none | LmPK confirm inactive
Cc1cnccc1CN(C)Cc1cn(C)nc1-c1ccc(Oc2ccccc2)cc1	none | LmPK confirm inactive
Cc1ccc(C(=O)O/N=C(\N)c2ccccc2)c(Cl)c1	LmPK inh 4.47µM, TbPYK inhibitor inconclusive, RE007 growth inh inconclusive | LmPK confirm 18.3µM
Cc1ccsc1C(=O)Nc1nc2ccccc2[nH]1	LmPK inh 2.8µM, TbPYK inhibitor inconclusive, RE007 growth inh inconclusive | LmPK confirm 21µM
COc1ccccc1Cn1cc(C(=O)c2ccc(C)cc2)c(=O)c2cc(F)cc(F)c21	none (no result: LmPK inh, RE007 growth inh)
Cc1ccccc1N=CC1=C(O)c2ccccc2C1=O	LmPK inh 4µM, TbPYK inhibitor inconclusive, RE007 growth inh inconclusive (no result: Sm TGR inh) | LmPK confirm 15µM
CCOC(=O)CNS(=O)(=O)c1cc(-c2nn(C)c(=O)c3ccccc23)ccc1C	none | LmPK confirm inactive
CC(NC(=O)c1cc2ccccn2n1)c1ccccc1 (stereo not given)	none (no result: LmPK inh, RE007 growth inh)
Cc1ccc(S(=O)(=O)/N=C2/C=C(Sc3ncn[nH]3)C(=O)c3ccccc32)c(C)c1	LmPK inh 7.9µM, Sm TGR inh 0.63µM (no result: TbPYK inhibitor, RE007 growth inh) | LmPK confirm inconclusive
O=C(c1ccccc1)c1cc2ccc(O)cc2oc1=O	LmPK inh 3.55µM, TbPYK inhibitor inconclusive, RE007 growth inh inconclusive | LmPK confirm 7.3µM
CN=c1scc(-c2ccco2)n1/N=C/c1ccc(O)c(O)c1	LmPK inh 5.62µM, Sm TGR inh 10µM | LmPK confirm inconclusive
O=C(Nc1nc2ccccc2[nH]1)c1ccccc1F	LmPK inh 3.2µM, TbPYK inhibitor inconclusive, RE007 growth inh 6.3µM | LmPK confirm 6.5µM
CC1=C(C(=O)O)N2C(=O)[C@@H](NC(=O)[C@H](N)C3=CCC=CC3)[C@H]2SC1	none (no result: LmPK inh, Sm TGR inh, RE007 growth inh)
CCC(Sc1nnc(C)n2c1cc1sccc12)C(=O)Nc1ccccc1F (stereo not given)	none (no result: LmPK inh, RE007 growth inh)
Cc1ccc(S(=O)(=O)/N=C2/C=C(Sc3ncn[nH]3)C(=O)c3ccccc32)cc1	LmPK inh 7.1µM, TbPYK inhibitor 7.9µM, Sm TGR inh 0.32µM, RE007 growth inh inconclusive | LmPK confirm 4.6µM
CN(Cc1cn(C)nc1-c1cccc(Cl)c1)CC1CCCCO1 (stereo not given)	none | LmPK confirm inactive
CC(C)c1ccccc1NC(=O)Cn1cnc2c1c(=O)n(C)c(=O)n2C	none (no result: LmPK inh, RE007 growth inh)
CCOC(=O)c1c(NC(=O)CCCOc2ccc(C)cc2)sc2c1CCC(C)C2 (stereo not given)	none (no result: LmPK inh, RE007 growth inh)
C=C(C)Cn1c(SCC(=O)Nc2ccccc2C)nc2sc3c(c2c1=O)CCCC3	none (no result: LmPK inh, RE007 growth inh)
Cc1ccc(-c2cc(C(=O)N(Cc3ccc(C(C)(C)C)cc3)Cc3ccco3)no2)cc1	none (no result: LmPK inh, RE007 growth inh)
O=[N+]([O-])c1cccc(S(=O)(=O)NCCNS(=O)(=O)c2cccc([N+](=O)[O-])c2)c1	none (no result: LmPK inh, Sm TGR inh, RE007 growth inh)
CC(C)=C1C2CCC1C1C(=O)N(c3ccc4c(c3)OCO4)C(=O)C21 (stereo not given)	none (no result: RE007 growth inh)
CC1CC(O)CC(C)(C)C1 (stereo not given)	none (no result: LmPK inh, Sm TGR inh, RE007 growth inh)
CCCOc1ccccc1N1C(=O)CC(N2CCOCC2)C1=O (stereo not given)	Sm TGR inh inconclusive
O=C(Nc1ccc(N2CCOCC2)cc1)c1cn2ccccc2n1	LmPK inh 2.82µM, TbPYK inhibitor inconclusive | LmPK confirm 16.3µM
c1ccc(C(c2ccccc2)N2CC[C@@]3(CCCNC3)C2)cc1	none (no result: LmPK inh, Sm TGR inh, RE007 growth inh)
CC(O)(c1cccc(F)c1)c1nc(-c2ccccc2)cs1 (stereo not given)	none (no result: LmPK inh, Sm TGR inh)
O=C1C=CC(=O)N1CCCCCCN1C(=O)C=CC1=O	LmPK inh inconclusive, TbPYK inhibitor 10µM, RE007 growth inh 8.91µM | LmPK confirm inconclusive
CSc1ncccc1C(=O)OC(C)C(=O)Nc1cccc(S(=O)(=O)N2CCOCC2)c1 (stereo not given)	none (no result: LmPK inh, Sm TGR inh)
CCN(CC)C(=O)c1ccc(CS(=O)(=O)c2ccc(Br)cc2)cc1	none
